# Rows were chosen to be rich in hits. Some 2.4% of all compounds tested hit in one or more screens of this group.
# MLLE-PAM2 inh – blocks PAM2 peptide binding to the PABP1 MLLE domain | GST-MLLE / FITC-PAM2 fluorescence polarization | P11940 | actives 0.36% (n = 360,000) | AID 588489 | inhibition, % at 20 µM; in the data active = inhibition above about 35%, passing the limit was not always enough;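 also: plate controls were DMSO wells with GST-MLLE for no effect and wells lacking GST-MLLE protein for full effect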
# PABP FP inh – blocks human PABP binding to poly(A) RNA; fluorescence polarization; P11940; calls only at 35 µM; AID 2014; actives 1% (n = 290,000);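 also: calls also rest on retests at 20 µM and on dose response follow-up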
# Efa HMGR inh – blocks class II HMG-CoA reductase of Enterococcus faecalis; purified E. faecalis HMGR, NADPH absorbance 340 nm kinetic; inhibition, % at 10 µM; actives 0.41% (n = 190,000);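 active = inhibition above a set limit, the median over all tested compounds plus 3 SD, cut at about 9.5% in these data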;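 also: enzyme runs in reverse so mevalonate oxidation gives rising NADPH absorbance; 0% = complete reaction with DMSO and 100% = background rate lacking mevalonate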
# PHOSPHO1 inh – PHOSPHO1 (human) inhibition | Q8TCT1 | recombinant PHOSPHO1, absorbance phosphatase assay | inhibition, % at 13.3 µM | actives 1.1% (n = 290,000) | AID 1565; in the data active = inhibition above about 60%
# Target sequence (Q8TCT1 whole entry, looked up): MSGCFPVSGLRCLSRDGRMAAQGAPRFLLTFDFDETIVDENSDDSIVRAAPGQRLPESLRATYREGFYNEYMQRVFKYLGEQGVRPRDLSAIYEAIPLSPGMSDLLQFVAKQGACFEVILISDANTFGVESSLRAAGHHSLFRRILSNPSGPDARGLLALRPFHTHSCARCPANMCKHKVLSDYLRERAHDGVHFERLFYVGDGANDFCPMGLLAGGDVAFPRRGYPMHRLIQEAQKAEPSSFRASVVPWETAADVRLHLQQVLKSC
# eIF4H inh – inhibitors of RNA binding by human eIF4H. Q15056. inhibition, % at 35 µM. AID 2012. eIF4H fluorescence polarization binding assay. actives 0.94% (n = 290,000);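 also: calls also rest on retests at 20 µM and on dose response follow-up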
# Active calls of the source: *; i = inactive; / = no result shown; + = active, no number. Unless noted, no rule for the calls is given here.
SMILES,MLLE-PAM2 inh,PABP FP inh,Efa HMGR inh,PHOSPHO1 inh,eIF4H inh
Cc1ccc(NC(=O)CCCN2C(=O)/C(=C/C=C/c3ccccc3)SC2=S)cc1,-2.8,i,-3.5,-16.5,-4.6
Cc1ccc(-c2nc3c(c(=O)[nH]c(=O)n3Cc3ccccc3)n2Cc2ccccc2)o1,-12.9,i,-0.5,-20.9,-0.1
COc1ccc(C(=O)CSc2[nH]c(=O)cc(C(F)(F)F)c2C#N)cc1,-12.0,i,/,-1.3,14.4
CC(C)C1NC2(C(=O)c3ccccc3C2=O)C2C(=O)N(c3ccc(F)cc3)C(=O)C12 (configuration not stated),38.6,+,-1.3,31.4,50.6*
Cc1cc(C)cc(-n2c(C)cc(/C=N\NC(=O)COc3cccc4cccnc34)c2C)c1,-13.6,i,-2.3,3.4,-3.9
O=C1CSC(=S)N1/N=C/c1ccc(O)c(O)c1O,3.3,+,/,74.5*,80.4*
COc1ccc(C(=O)NCC(=O)OCC(=O)N2N=C(c3ccc(Cl)cc3)CC2c2ccco2)cc1OC (configuration not stated),-15.1,i,-1.0,39.7,4.5
CCC12CCCN3CCC4(C(=C(C(=O)OC)C1)Nc1ccccc14)C32 (configuration not stated),-99.3,+,-1.5,99.4*,17.3
Cn1c(SCC(=O)c2ccc(O)c(O)c2)nnc1-c1cccs1,6.9,+,/,62.3*,50.0*
CCN1C/C(=C/c2sccc2C)c2nc3ccccc3c(C(=O)O)c2C1,16.8,+,/,-40.0,71.9*
Cc1ccccc1Cn1cccc1/C=C1/C(=N)N2C=CSC2=NC1=O,-44.5,+,-1.8,23.3,66.3*
S=c1[nH]c(-c2ccccc2)cn1/N=C/c1ccc(Br)cc1,19.5,i,0.2,-62.3,0.2
CCN(CC(=O)N1CCCC1)S(=O)(=O)c1ccc(Br)cc1,-8.5,i,/,19.2,0.9
Cc1ncc2c(c1OC(=O)c1ccccc1)COC(C)(C)OC2,-6.2,i,-8.1,11.3,-1.7
COc1ccc(C(=O)Nn2c(C)nc3ccccc3c2=O)cc1[N+](=O)[O-],-14.6,i,/,22.7,-7.1
Cc1ccc2cc(C#N)c(NCCNC(=S)NCCCN(C)C)nc2c1C,-15.8,i,-9.6,64.2*,-10.2
CCOC(=O)c1ccc(N2C(=O)[C@@H](c3ccccc3)[C@H]2c2ccccc2)cc1,0.7,/,/,/,/
Cc1c(Cl)c(-c2n[nH]c(=S)n2-c2ccc(F)cc2)nn1C,-5.5,i,11.0*,101.1*,-4.3
Nn1c(SC/C=C/c2ccccc2)nnc1-c1cccnc1,-64.1,i,2.6,-51.0,11.9
Cn1c2ccccc2c2nnc(SCC(=O)NC3CCCC3)nc21,-0.8,i,/,23.2,-5.2
CC(NC(=O)C(C)N1CCN(Cc2ccccc2)CC1)c1ccccc1 (configuration not stated),-1.8,i,/,22.4,-4.2
CN(C)CCN1C(=O)C(=O)/C(=C(/O)c2ccc(S(=O)(=O)N3CCOCC3)cc2)C1c1ccc(F)cc1 (configuration not stated),8.4,i,/,14.7,-5.6
COc1cc(CC(=O)N2CCN(C(=O)C3CCCO3)CC2)cc(OC)c1OC (configuration not stated),5.7,/,/,/,/
CCOC(=O)N1CCN(C(=O)c2cn(C)c3ccc(S(=O)(=O)N(C)C4CCCCC4)cc3c2=O)CC1,11.0,i,/,26.1,-7.3
CCCN(CCC)c1ccc(/C=N/NC(=O)CN2CCOCC2)cc1,-12.0,i,0.2,3.5,-8.8
SMILES,MLLE-PAM2 inh,PABP FP inh,Efa HMGR inh,PHOSPHO1 inh,eIF4H inh
C[C@H]1[C@H](C)CC[C@]2(C(=O)O)CC[C@]3(C)C(=CC[C@@H]4[C@@]5(C)C[C@@H](O)[C@H](O)C(C)(C)[C@@H]5CC[C@]43C)[C@H]12,0.0,i,18.2*,6.0,-5.9
O=C(Cc1c(F)cccc1Cl)N1CCN(S(=O)(=O)c2cccc(F)c2)CC1,-10.1,/,/,/,/
C(=C\c1ccco1)/C=N/n1cnnc1,-1.5,+,-1.1,23.0,92.7*
O=C(NC(=S)Nc1ccccc1)c1cncc(C#Cc2ccccc2)c1,39.7*,i,/,6.1,-5.4
COc1ccc(C2CC(c3ccc(Cl)cc3Cl)n3nc(N)nc3N2)cc1 (configuration not stated),11.2,i,-3.9,-0.6,4.6
Nc1nc(-c2ccccn2)nc(N)c1Cc1ccc(Cl)cc1Cl,-7.7,i,-2.0,32.6,70.3*
C=CCC1CCCCC1=C(C#N)c1ccccc1 (configuration not stated),2.3,/,/,/,/
N#C/C(=C\c1ccc(O)c(O)c1)C(=O)Nc1cccc2ncccc12,-57.2,+,/,18.8,89.6*
C=CCC1(CC=C)CCCN1C(=O)c1cc(COc2cccc(C(F)(F)F)c2)on1,-10.1,i,/,61.0*,-2.0
CCCC(C)C(=O)Nc1nc(C)c(-c2csc(Nc3cc(OC)ccc3OC)n2)s1 (configuration not stated),6.6,i,-0.2,76.8*,-3.0
COc1cc(/C=C/c2[nH]c(=O)[nH]c(=O)c2[N+](=O)[O-])cc([N+](=O)[O-])c1O,23.7,+,/,52.2,59.3*
CCC(=O)OCCNc1cc(Sc2nc3ccccc3s2)c2nonc2c1[N+](=O)[O-],52.4,i,1.4,88.1*,38.9
CCc1ccc(C(O)c2ncc(-c3cccc4ccccc34)[nH]2)cc1 (configuration not stated),-11.5,/,/,/,/
Cc1ncc([N+](=O)[O-])n1CCN1C(=O)c2ccccc2C1=O,-4.2,i,/,20.3,-9.3
COc1ccc(/C=C2\Sc3ccc(C(=O)N4CCCC4)cc3N(C)C2=O)cc1OC,38.2*,/,/,18.3,/
C/C(=N\NC(=O)c1cc(O)ccc1O)c1cccc(NC(=O)c2cccc(Cl)c2)c1,2.2,+,/,17.8,85.0*
CCOc1ccc(CC(=O)NNC(=S)Nc2ccccc2)cc1Br,26.9,i,-6.4,87.4*,2.4
O=C(O)/C=C/C(=O)N1CCN(S(=O)(=O)c2cc(C(F)(F)F)ccc2Cl)CC1,-0.9,+,-2.8,-28.5,2.1*
